Measured values reported in PubChem BioAssay AID2685 (National Center for Advancing Translational Sciences (NCATS), 2010).
In all, about 320,000 compounds went through this assay and about 2,100 (0.66%) were called active. Inconclusive results (about 53%) are left out. The call rests on the fitted dose curve; in most records, active means well fitted inhibition curve with a large enough effect in the signal ratio, with a control signal flat (not every such curve was filed as active); inconclusive means small, poorly fitted or top-dose-only effect, or effect the other way, or a change in a side signal; inactive means flat fitted curve, though single readings scatter; the % refers to the signal ratio. The entries come from a sample that favours actives as a whole.

Assay: qHTS Assay for Lipid Storage Modulators in Drosophila S3 Cells;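 on cell number change: cells counted by Cell Tracker Red CMTPX staining in the red channel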
Details: BODIPY lipid droplet fluorescence, 18-24 h, cells fed with added oleic acid; cell number change: measured here: cell count max response; series mostly up to 46.1 µM
How it was run: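 Drosophila S3 cells loaded with oleic acid (400 uM, as added) and compounds at several concentrations; lipid droplets imaged by 488-nm laser-scanning cytometry, 500–530 nm intensity and object ratio to cell channel. Percent activity normalized to 20 uM Triacsin C.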
Potency means the concentration at half of the fitted maximal effect.

SMILES	Potency	cell number change
Cc1cc(NC(=O)CSc2nc(C(C)(C)C)nc3ccccc23)no1	inactive	-18%
Cc1cc(C)n(-c2nnc(C)n2/N=C/c2ccccc2F)n1	inactive	19.1%
CCN(CC)c1ccc(/C=C(\C#N)C(N)=S)cc1	inactive	-2.75%
COc1ccc(/C=N/n2cnc3c(sc(=S)n3-c3ccccc3)c2=O)cc1	inactive	19.1%
O=C(c1cccc([N+](=O)[O-])c1)N1CCN(c2cccc(Cl)c2)CC1	inactive	
COc1ccc(Cc2c(Cl)ncnc2Cl)cc1	18.4 µM (active)	-13.7%
Cc1ccc(-n2nc(C)c(C(=O)N3CCN(C(=O)c4ccco4)CC3)c2-n2cccc2)cc1	16.4 µM (active)	-18.3%
CNc1oc(C)nc1S(=O)(=O)c1ccc(C)cc1	inactive	-20.3%
Cc1cccc(C(=O)Nc2ccc(C(=O)/C=C/c3ccncc3)cc2)c1	6.51 µM (active)	-3.72%
CCCOC(=O)Cn1c(=O)c2cc3c(=O)n(CC(=O)OCCC)c(=O)c3cc2c1=O	inactive	-10.2%
COc1cnc(-c2ccccc2)nc1Sc1ccccc1	inactive	14.5%
Oc1ccccc1Oc1ncc(Br)c(Cl)n1	inactive	10.9%
O=S(=O)(/N=C(/Nc1ccccc1F)c1ccccc1)c1ccccc1	inactive	
CC(NC(=O)CN(c1ccc(Cl)cc1)S(C)(=O)=O)c1ccccc1 (stereo not drawn)	inactive	17.6%
O=C(Cc1ccc(Cl)c(Cl)c1)Nc1ccc(S(=O)(=O)Nc2ncccn2)cc1	inactive	8.75%
O=C(NCc1ccccc1Cl)c1cnccc1C(F)(F)F	inactive	0.794%
COCCN(C(=O)c1ccccc1)c1nc(-c2ccc(OC)cc2)cs1	inactive	-13.2%
O=C(/C=C/c1ccco1)c1ccc(NC(=O)C23CC4CC(CC(C4)C2)C3)cc1	16.4 µM (active)	-23.6%
Cc1cc(C)c2[nH]c3nc(SCC(=O)O)nnc3c2c1	inactive	15.4%

SMILES	Potency	cell number change
O=C(Nc1ccc(N2CCN(C(=O)c3ccco3)CC2)cc1)c1ccco1	inactive	25.3%
COc1ccc(CNC(=O)C(c2ccccc2F)N(C(=O)c2csnn2)C2CC2)cc1 (stereo not drawn)	inactive	9.27%
Cc1ccc(NC(=O)CS(=O)CC(=O)Nc2ccccc2-c2ccc(C)o2)cc1 (stereo not drawn)	inactive	17.8%
Cc1ccc(-c2noc(C3CCCN(C(=O)c4ccccc4Br)C3)n2)cc1 (stereo not drawn)	18.4 µM (active)	-26.6%
O=C(NCC(=O)N(Cc1ccccc1)C(C(=O)NC1CCCC1)c1ccncc1)c1ccco1 (stereo not drawn)	inactive	-25%
COCCCn1c(-c2ccc(OC)cc2)nc2nc3ccccc3nc21	inactive	5.75%
COc1ccc(C(=O)NC2CCCc3c2cnn3-c2cc(F)cc(F)c2)c(OC)c1OC (stereo not drawn)	inactive	
Cc1ccc(S(=O)(=O)N2CCN(S(=O)(=O)N3CCC(C)CC3)CC2)c(C)c1	inactive	12.8%
CCN(CC)CCN1C(=O)C2C(C(=O)Nc3ccc(C(C)C)cc3)C3C=CC2(O3)C1C(=O)NC1CCCCC1 (stereo not drawn)	inactive	1.35%
CCCC(C)c1nnc(NC(=O)C2CCCO2)s1 (stereo not drawn)	inactive	
Cc1ccnc(NC(=O)CCC(=O)N(CC(=O)NC(C)(C)C)Cc2ccc3c(c2)OCO3)c1	23.1 µM (active)	-17.5%
O=C(Nc1ccc(F)cc1)N1CCN(c2nc3ccccc3s2)CC1	4.11 µM (active)	
Cc1cc(C)cc(SCc2noc(C(=O)NCc3ccccc3)c2C(=O)NCc2ccccc2)c1	inactive	-2.6%
CCn1nc(NS(=O)(=O)c2ccc(F)cc2)c2cc3cccc(C)c3nc21	inactive	-26.3%
CCOc1ccc(CCNC(=O)c2cc(C)nc3ccccc23)cc1OCC	inactive	1.62%
Nc1nc2ccc(Oc3ccccc3)cc2s1	inactive	-7.07%
O=C(CCCN1C(=O)/C(=C/c2ccccc2)SC1=S)N1CCOCC1	inactive	15.4%
CS(=O)(=O)N(CC(=O)NCC1CCCO1)c1ccc(Cl)c(Cl)c1 (stereo not drawn)	inactive	-7.69%
CC(C)(C)c1ccc(NC(=O)c2cc[n+]([O-])cc2)cc1	inactive	27.8%

SMILES	Potency	cell number change
Cc1ccc(NC(=O)CSc2nnc(C3CC3)n2N)cc1S(=O)(=O)N1CCOCC1	inactive	12.4%
Nc1ccccc1-c1ccccc1N	inactive	12.1%
O=C(CN1CCCCCC1)Nc1ccc([N+](=O)[O-])cc1Cl	inactive	-17.1%
Cc1cc(S(=O)(=O)N2CCN(CC(=O)NCCc3cccs3)CC2)ccc1Br	6.51 µM (active)	-0.491%
CCOC(=O)[C@H]1[C@H]2COc3ccc(OC)cc3[C@@H]2N2C(=O)c3ccc(Cl)cc3NC(=O)[C@@]12C	4.11 µM (active)	-6.2%
COc1ccccc1NC(=O)c1ccc(-c2ccccc2[N+](=O)[O-])o1	inactive	
COc1ccc(/C=C(/C#N)C(=O)NC2CCCCC2)cc1Br	inactive	-11.6%
COC(=O)c1ccccc1NC(=O)CSc1nc(O)cc(=O)n1C1CCCC1	inactive	6.94%
Cc1cccc(C)c1OCC1CNC(=O)O1 (stereo not drawn)	inactive	9.47%
O=C(O)CCc1nc(-c2cccs2)no1	inactive	-23%
CC(=O)NCCC1CCN(C(=O)C2CCC(=O)N(C3CCCC3)C2)CC1 (stereo not drawn)	inactive	0.283%
O=S1(=O)N=C(Oc2cccc3ccccc23)c2ccccc21	inactive	3.24%
CCC(C)(C)NC(=O)C(c1ccccc1Cl)N(C(=O)CCC(=O)Nc1cc(C)on1)C1CC1 (stereo not drawn)	inactive	10.4%
CC(=O)N1CC(C)Sc2ccc(S(=O)(=O)NCCc3ccc(C)cc3)cc21 (stereo not drawn)	6.51 µM (active)	-15.2%
CCCCCC(=O)Nc1nc(C)c(-c2csc(Nc3ccc(Cl)cc3)n2)s1	inactive	-19%
CN(C)c1ccc(/C=N/NC(=O)c2ccc(CN3C(=O)c4cccc5cccc3c45)cc2)cc1	inactive	10.4%
COc1ccc(NC(=O)CN2C(=O)CC(C)S(=O)(=O)c3ccccc32)cc1 (stereo not drawn)	inactive	4.2%
CCC1Sc2ccc(S(=O)(=O)CCC(=O)NCc3ccc(C)o3)cc2NC1=O (stereo not drawn)	inactive	-1.81%
O=c1c(Cl)c(Cl)cnn1Cc1ccccc1Cl	14.6 µM (active)	-22.7%
